Results published in PubChem BioAssay AID1159580 (chemical genetic matrix, 2015).
“And” between values parts separate entries of the source, which are not always exact repeats. Equal entries are not always repeated. The whole screen tested about 5,500 compounds, of which about 2,000 (36%) were called active. Not shown: some 18% with an inconclusive outcome. Rule as the data show it: active = normalized growth mostly below about 0.91 (no sharp cut-off); inconclusive = no clear call, values can overlap the other calls; inactive = mostly above about 0.92. Some of the results follow.

Assay: chemical genetic growth profiling, strain panel (AID 1159580);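 also: tested at 20 µM; growth read once vehicle control cultures reached saturation at 30 °C; 1 = growth at the plate median or of vehicle wells; lower values mean less growth of the strain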
Details: growth OD
[1] = S. cerevisiae deletion strains, locus YAL013W, strain DEP1, stronger effect = lower value
[2] = S. cerevisiae deletion strains, locus YAL040C, strain CLN3, stronger effect = lower value
[3] = S. cerevisiae deletion strains, locus YCL061C, strain MRC1 (second series), stronger effect = lower value
[4] = S. cerevisiae deletion strains, locus YDR150W, strain NUM1, stronger effect = lower value
[5] = S. cerevisiae deletion strains, locus YER002W, strain NOP16, stronger effect = lower value
[6] = S. cerevisiae deletion strains, locus YMR307W, strain GAS1, stronger effect = lower value
[7] = S. cerevisiae deletion strains, locus YNL128W, strain TEP1, stronger effect = lower value
[8] = S. cerevisiae deletion strains, locus YNL153C, strain GIM3, stronger effect = lower value
[9] = S. cerevisiae deletion strains, locus YNL175C, strain NOP13, stronger effect = lower value
[10] = S. cerevisiae deletion strains, locus YNL197C, strain WHI3, stronger effect = lower value
[11] = S. cerevisiae deletion strains, locus YNL224C, strain SQS1, stronger effect = lower value
[12] = S. cerevisiae deletion strains, locus YOR083W, strain WHI5 (second series), stronger effect = lower value
[13] = S. cerevisiae deletion strains, locus YPL055C, strain LGE1, stronger effect = lower value
[14] = S. cerevisiae deletion strains, locus YJR075W, strain HOC1, stronger effect = lower value
[15] = S. cerevisiae deletion strains, locus YPL241C, strain CIN2, stronger effect = lower value

Measured: normalized growth

CCN1C(=O)C=CC1=O
inactive: [1] 1.04 | [2] 1 | [3] 1.01 | [4] 1.01 | S. cerevisiae deletion strains, locus YDR363W, strain ESC2, stronger effect = lower value 0.992 | [5] 1 | [6] 1.02 | [7] 1.03 | [8] 1.02 | [9] 1.01 | [10] 1.01 | [11] 1 | [12] 1.07 | [13] 1.09

CC12C(=O)OC(=O)C1(C)C1CCC2O1 (configuration not stated)
inactive: [2] 0.905 | [3] 0.975 | [5] 0.925 | [14] 1.04 | [7] 0.954 | [13] 1.05 | [15] 0.967
active: [9] 0.887 | [10] 0.879 | [11] 0.911 | [12] 0.85

C[C@@]12C(=O)OC(=O)[C@]1(C)C1CCC2O1
inactive: [1] 0.966 | S. cerevisiae deletion strains, locus YDL035C, strain GPR1, stronger effect = lower value 0.919 | S. cerevisiae deletion strains, locus YDL101C, strain DUN1, stronger effect = lower value 0.971 | S. cerevisiae deletion strains, locus YDL134C, strain PPH21, stronger effect = lower value 0.939 | [4] 0.926 | S. cerevisiae deletion strains, locus YER110C, stronger effect = lower value 0.902 | S. cerevisiae deletion strains, locus YGL248W, strain PDE1, stronger effect = lower value 0.932 | S. cerevisiae deletion strains, locus YGR078C, strain PAC10, stronger effect = lower value 0.869 | S. cerevisiae deletion strains, locus YGR229C, strain SMI1, stronger effect = lower value 1.02 | S. cerevisiae deletion strains, locus YGR252W, strain gcn5, stronger effect = lower value 0.848 | S. cerevisiae deletion strains, locus YIL066C, strain RNR3, stronger effect = lower value 0.924 | S. cerevisiae deletion strains, locus YIL073C, strain SPO22, stronger effect = lower value 0.968 | S. cerevisiae deletion strains, locus YJL134W, strain LCB3, stronger effect = lower value 0.929 | S. cerevisiae deletion strains, locus YJL187C, strain SWE1 (second series), stronger effect = lower value 0.895 | S. cerevisiae deletion strains, locus YJR043C, strain POL32, stronger effect = lower value 0.862 | [14] 0.964 | S. cerevisiae deletion strains, locus YKL190W, strain CNB1, stronger effect = lower value 0.94 | S. cerevisiae deletion strains, locus YLR039C, strain RIC1, stronger effect = lower value 0.918 | S. cerevisiae deletion strains, locus YLR058C, strain SHM2, stronger effect = lower value 0.931 | S. cerevisiae deletion strains, locus YLR262C, strain YPT6, stronger effect = lower value 1 | S. cerevisiae deletion strains, locus YLR330W, strain CHS5, stronger effect = lower value 0.923 | S. cerevisiae deletion strains, locus YLR342W, strain FKS1 (second series), stronger effect = lower value 1.11 | S. cerevisiae deletion strains, locus YLR418C, strain cdc73, stronger effect = lower value 0.949 | [6] 1.13 | [7] 0.944 | S. cerevisiae deletion strains, locus YNL233W, strain BNI4, stronger effect = lower value 0.923 | S. cerevisiae deletion strains, locus YNL307C, strain MCK1, stronger effect = lower value 0.922 | S. cerevisiae deletion strains, locus YOL006C, strain TOP1, stronger effect = lower value 0.835 | S. cerevisiae deletion strains, locus YOL012C, strain htz1 0.4 | S. cerevisiae deletion strains, locus YOR061W, strain CKA2, stronger effect = lower value 0.905 | S. cerevisiae deletion strains, locus YOR184W, strain ser1, stronger effect = lower value 0.939 | [15] 0.932 | S. cerevisiae strains, strain wild type, stronger effect = lower value 0.94
active: S. cerevisiae deletion strains, locus YBR021W, strain FUR4, stronger effect = lower value 0.808 | S. cerevisiae deletion strains, locus YBR229C, strain ROT2, stronger effect = lower value 0.913 | S. cerevisiae deletion strains, locus YCL029C, strain bik1, stronger effect = lower value 0.685 | S. cerevisiae deletion strains, locus YDL074C, strain BRE1, stronger effect = lower value 0.662 | S. cerevisiae deletion strains, locus YDL185W, strain tfp1, stronger effect = lower value 0.106 | S. cerevisiae deletion strains, locus YDL192W, strain arf1, stronger effect = lower value 0.87 | S. cerevisiae deletion strains, locus YDR101C, strain arx1, stronger effect = lower value 0.715 | S. cerevisiae deletion strains, locus YDR162C, strain NBP2, stronger effect = lower value 0.824 | S. cerevisiae deletion strains, locus YDR318W, strain mcm21, stronger effect = lower value 0.681 | S. cerevisiae deletion strains, locus YDR388W, stronger effect = lower value 0.85 | S. cerevisiae deletion strains, locus YDR502C, strain sam2, stronger effect = lower value 0.826 | S. cerevisiae deletion strains, locus YEL061C, strain CIN8, stronger effect = lower value 0.91 | S. cerevisiae deletion strains, locus YER155C, strain BEM2, stronger effect = lower value 0.887 | S. cerevisiae deletion strains, locus YER167W, strain BCK2, stronger effect = lower value 0.895 | S. cerevisiae deletion strains, locus YGL078C, strain dbp3, stronger effect = lower value 0.15 | S. cerevisiae deletion strains, locus YGL086W, strain mad1, stronger effect = lower value 0.911 | S. cerevisiae deletion strains, locus YGR135W, strain pre9, stronger effect = lower value 0.785 | S. cerevisiae deletion strains, locus YHR030C, strain SLT2, stronger effect = lower value 0.0503 and 0.0957 | S. cerevisiae deletion strains, locus YHR079C, strain IRE1 (second series), stronger effect = lower value 0.782 | S. cerevisiae deletion strains, locus YHR079C, strain IRE1, stronger effect = lower value 0.173 | S. cerevisiae deletion strains, locus YHR094C, strain hxt1, stronger effect = lower value 0.861 | S. cerevisiae deletion strains, locus YHR129C, strain ARP1, stronger effect = lower value 0.877 | S. cerevisiae deletion strains, locus YHR200W, strain rpn10, stronger effect = lower value 0.82 | S. cerevisiae deletion strains, locus YIL125W, strain kgd1, stronger effect = lower value 0.23 | S. cerevisiae deletion strains, locus YIR030C, strain dcg1, stronger effect = lower value 0.869 | S. cerevisiae deletion strains, locus YJL095W, strain BCK1, stronger effect = lower value 0.0568 and 0.105 | S. cerevisiae deletion strains, locus YJL168C, strain set2, stronger effect = lower value 0.798 | S. cerevisiae deletion strains, locus YJR066W, strain TOR1, stronger effect = lower value 0.049 | S. cerevisiae deletion strains, locus YKL009W, strain mrt4, stronger effect = lower value 0.169 | S. cerevisiae deletion strains, locus YKL068W, stronger effect = lower value 0.288 | S. cerevisiae deletion strains, locus YKL085W, strain MDH1 (second series), stronger effect = lower value 0.17 | S. cerevisiae deletion strains, locus YKL085W, strain MDH1, stronger effect = lower value 0.17 | S. cerevisiae deletion strains, locus YKR001C, strain vps1, stronger effect = lower value 0.658 | S. cerevisiae deletion strains, locus YLR102C, strain apc9, stronger effect = lower value 0.833 | S. cerevisiae deletion strains, locus YLR113W, strain HOG1, stronger effect = lower value 0.182 | S. cerevisiae deletion strains, locus YLR268W, strain sec22, stronger effect = lower value 0.78 | S. cerevisiae deletion strains, locus YLR371W, strain rom2, stronger effect = lower value 0.879 | S. cerevisiae deletion strains, locus YML016C, strain PPZ1, stronger effect = lower value 0.91 | S. cerevisiae deletion strains, locus YML032C, strain rad52, stronger effect = lower value 0.69 | S. cerevisiae deletion strains, locus YML124C, strain tub3, stronger effect = lower value 0.853 | S. cerevisiae deletion strains, locus YMR078C, strain ctf18, stronger effect = lower value 0.753 | S. cerevisiae deletion strains, locus YMR223W, strain ubp8, stronger effect = lower value 0.8 | S. cerevisiae deletion strains, locus YMR263W, strain SAP30, stronger effect = lower value 0.877 | S. cerevisiae deletion strains, locus YNL067W, strain RPL9B, stronger effect = lower value 0.841 | [8] 0.671 | S. cerevisiae deletion strains, locus YNL183C, strain NPR1, stronger effect = lower value 0.0569 | S. cerevisiae deletion strains, locus YNL250W, strain rad50, stronger effect = lower value 0.144 | S. cerevisiae deletion strains, locus YNL271C, strain bni1, stronger effect = lower value 0.521 | S. cerevisiae deletion strains, locus YNL298W, strain CLA4, stronger effect = lower value 0.162 | S. cerevisiae deletion strains, locus YNL322C, strain KRE1, stronger effect = lower value 0.923 | S. cerevisiae deletion strains, locus YNR052C, strain pop2, stronger effect = lower value 0.791 | S. cerevisiae deletion strains, locus YOL147C, strain pex11, stronger effect = lower value 0.825 | S. cerevisiae deletion strains, locus YOR069W, strain VPS5, stronger effect = lower value 0.917 | S. cerevisiae deletion strains, locus YOR136W, strain idh2, stronger effect = lower value 0.906 | S. cerevisiae deletion strains, locus YOR144C, strain elg1, stronger effect = lower value 0.703 | S. cerevisiae deletion strains, locus YOR231W, strain MKK1, stronger effect = lower value 0.147 | S. cerevisiae deletion strains, locus YOR316C, strain cot1, stronger effect = lower value 0.854 | [13] 0.601 | S. cerevisiae deletion strains, locus YPL256C, strain CLN2, stronger effect = lower value 0.167 | S. cerevisiae deletion strains, locus YPR119W, strain clb2, stronger effect = lower value 0.861 | S. cerevisiae deletion strains, locus YPR141C, strain kar3, stronger effect = lower value 0.113 | S. cerevisiae deletion strains, locus YPR163C, strain tif3, stronger effect = lower value 0.585 | S. cerevisiae deletion strains, locus YPR167C, strain met16, stronger effect = lower value 0.786 | S. cerevisiae deletion strains, strain wtn01, stronger effect = lower value 0.834
